From ChEMBL document CHEMBL1961873, “Compounds: GSK PKIS; Assays: Nanosyn kinase panel” (2012)

Experiments:
[1] = biological target: Sphingosine kinase 1 (Homo sapiens) (UniProt Q9NYA1); conditions: at 1 µM;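 note: mean SPHK1 inhibition value reported from the GSK PKIS kinase panel screen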
[2] = biological target: T1, Sphingosine kinase 2 (Homo sapiens) (UniProt Q9NRA0); conditions: at 0.1 µM
T1 sequence (whole entry): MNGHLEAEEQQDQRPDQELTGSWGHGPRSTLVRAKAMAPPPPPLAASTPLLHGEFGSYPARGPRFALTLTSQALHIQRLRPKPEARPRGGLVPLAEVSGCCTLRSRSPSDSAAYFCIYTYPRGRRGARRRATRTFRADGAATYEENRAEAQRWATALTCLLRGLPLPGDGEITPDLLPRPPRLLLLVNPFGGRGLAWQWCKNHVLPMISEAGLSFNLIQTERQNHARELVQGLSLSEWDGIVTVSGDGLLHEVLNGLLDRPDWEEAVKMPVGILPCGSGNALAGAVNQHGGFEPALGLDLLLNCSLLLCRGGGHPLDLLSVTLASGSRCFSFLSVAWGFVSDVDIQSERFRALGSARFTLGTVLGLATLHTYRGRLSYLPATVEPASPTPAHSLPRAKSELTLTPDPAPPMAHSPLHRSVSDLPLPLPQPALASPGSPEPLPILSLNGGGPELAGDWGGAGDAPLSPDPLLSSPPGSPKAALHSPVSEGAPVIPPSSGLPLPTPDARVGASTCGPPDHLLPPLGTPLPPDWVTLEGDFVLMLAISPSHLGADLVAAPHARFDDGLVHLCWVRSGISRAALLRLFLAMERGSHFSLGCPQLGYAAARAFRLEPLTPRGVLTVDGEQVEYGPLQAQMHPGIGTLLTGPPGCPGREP

[3] = biological target: T1, Sphingosine kinase 2 (Homo sapiens); conditions: at 1 µM
[4] = biological target: Casein kinase II subunit alpha (Homo sapiens) (UniProt P68400); conditions: at 0.1 µM
Casein kinase II subunit alpha (Homo sapiens), sequence (P68400 whole entry, looked up): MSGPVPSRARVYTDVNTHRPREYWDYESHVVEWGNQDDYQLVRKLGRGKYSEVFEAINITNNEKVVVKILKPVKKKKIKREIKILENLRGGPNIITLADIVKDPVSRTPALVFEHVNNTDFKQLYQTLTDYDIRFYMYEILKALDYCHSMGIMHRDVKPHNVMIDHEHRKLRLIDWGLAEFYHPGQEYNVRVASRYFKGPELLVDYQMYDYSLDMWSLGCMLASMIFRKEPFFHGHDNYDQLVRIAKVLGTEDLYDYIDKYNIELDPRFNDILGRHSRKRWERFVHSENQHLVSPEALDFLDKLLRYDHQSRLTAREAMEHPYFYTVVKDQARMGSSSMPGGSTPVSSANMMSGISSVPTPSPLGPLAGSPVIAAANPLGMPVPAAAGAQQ

[5] = biological target: Casein kinase II subunit alpha (Homo sapiens) (UniProt P68400); conditions: at 1 µM
[6] = biological target: T2, Inhibitor of nuclear factor kappa-B kinase subunit alpha (Homo sapiens) (UniProt O15111); conditions: at 0.1 µM
T2 sequence (whole entry): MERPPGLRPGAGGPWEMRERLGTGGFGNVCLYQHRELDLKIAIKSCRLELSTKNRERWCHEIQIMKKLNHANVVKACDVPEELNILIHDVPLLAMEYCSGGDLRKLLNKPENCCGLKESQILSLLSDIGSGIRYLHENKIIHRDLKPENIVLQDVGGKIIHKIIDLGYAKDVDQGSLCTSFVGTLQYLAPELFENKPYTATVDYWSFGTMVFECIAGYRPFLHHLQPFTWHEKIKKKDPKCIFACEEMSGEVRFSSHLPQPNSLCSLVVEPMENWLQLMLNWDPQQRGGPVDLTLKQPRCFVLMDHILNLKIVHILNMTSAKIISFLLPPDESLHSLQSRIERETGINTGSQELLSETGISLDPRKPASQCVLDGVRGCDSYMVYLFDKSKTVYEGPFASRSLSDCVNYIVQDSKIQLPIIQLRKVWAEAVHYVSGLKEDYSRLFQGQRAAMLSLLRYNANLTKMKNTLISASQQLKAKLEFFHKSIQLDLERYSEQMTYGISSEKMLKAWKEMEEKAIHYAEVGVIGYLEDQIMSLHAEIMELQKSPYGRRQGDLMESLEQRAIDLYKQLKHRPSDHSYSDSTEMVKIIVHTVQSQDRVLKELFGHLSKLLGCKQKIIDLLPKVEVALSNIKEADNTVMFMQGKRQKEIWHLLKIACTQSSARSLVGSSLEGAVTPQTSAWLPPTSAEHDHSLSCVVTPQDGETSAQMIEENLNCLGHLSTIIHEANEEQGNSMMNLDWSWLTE

[7] = biological target: T2, Inhibitor of nuclear factor kappa-B kinase subunit alpha (Homo sapiens); conditions: at 1 µM
[8] = biological target: T3, Inhibitor of nuclear factor kappa-B kinase subunit beta (Homo sapiens) (UniProt O14920); conditions: at 0.1 µM
T3 sequence (whole entry): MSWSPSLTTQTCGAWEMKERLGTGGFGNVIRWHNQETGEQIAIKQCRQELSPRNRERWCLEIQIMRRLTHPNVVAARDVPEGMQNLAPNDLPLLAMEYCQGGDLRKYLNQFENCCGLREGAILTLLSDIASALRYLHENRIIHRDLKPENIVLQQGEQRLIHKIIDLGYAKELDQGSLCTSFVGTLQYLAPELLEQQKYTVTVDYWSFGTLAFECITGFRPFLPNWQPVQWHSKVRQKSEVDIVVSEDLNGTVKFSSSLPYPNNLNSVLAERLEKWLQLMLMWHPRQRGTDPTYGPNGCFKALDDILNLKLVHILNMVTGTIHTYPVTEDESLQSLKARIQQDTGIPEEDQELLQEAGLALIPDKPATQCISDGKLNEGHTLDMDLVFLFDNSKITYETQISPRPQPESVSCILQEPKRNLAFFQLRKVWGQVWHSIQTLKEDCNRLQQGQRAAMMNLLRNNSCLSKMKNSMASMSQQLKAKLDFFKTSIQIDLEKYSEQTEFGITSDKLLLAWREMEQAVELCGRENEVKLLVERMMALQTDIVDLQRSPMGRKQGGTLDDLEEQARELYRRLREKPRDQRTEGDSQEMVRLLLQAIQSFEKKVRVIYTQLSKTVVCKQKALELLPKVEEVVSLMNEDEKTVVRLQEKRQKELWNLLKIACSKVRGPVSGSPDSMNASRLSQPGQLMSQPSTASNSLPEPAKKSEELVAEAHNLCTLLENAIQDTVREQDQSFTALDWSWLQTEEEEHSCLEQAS

[9] = biological target: T3, Inhibitor of nuclear factor kappa-B kinase subunit beta (Homo sapiens); conditions: at 1 µM
[10] = biological target: T4, Inhibitor of nuclear factor kappa-B kinase subunit epsilon (Homo sapiens) (UniProt Q14164); conditions: at 0.1 µM
T4 sequence (whole entry): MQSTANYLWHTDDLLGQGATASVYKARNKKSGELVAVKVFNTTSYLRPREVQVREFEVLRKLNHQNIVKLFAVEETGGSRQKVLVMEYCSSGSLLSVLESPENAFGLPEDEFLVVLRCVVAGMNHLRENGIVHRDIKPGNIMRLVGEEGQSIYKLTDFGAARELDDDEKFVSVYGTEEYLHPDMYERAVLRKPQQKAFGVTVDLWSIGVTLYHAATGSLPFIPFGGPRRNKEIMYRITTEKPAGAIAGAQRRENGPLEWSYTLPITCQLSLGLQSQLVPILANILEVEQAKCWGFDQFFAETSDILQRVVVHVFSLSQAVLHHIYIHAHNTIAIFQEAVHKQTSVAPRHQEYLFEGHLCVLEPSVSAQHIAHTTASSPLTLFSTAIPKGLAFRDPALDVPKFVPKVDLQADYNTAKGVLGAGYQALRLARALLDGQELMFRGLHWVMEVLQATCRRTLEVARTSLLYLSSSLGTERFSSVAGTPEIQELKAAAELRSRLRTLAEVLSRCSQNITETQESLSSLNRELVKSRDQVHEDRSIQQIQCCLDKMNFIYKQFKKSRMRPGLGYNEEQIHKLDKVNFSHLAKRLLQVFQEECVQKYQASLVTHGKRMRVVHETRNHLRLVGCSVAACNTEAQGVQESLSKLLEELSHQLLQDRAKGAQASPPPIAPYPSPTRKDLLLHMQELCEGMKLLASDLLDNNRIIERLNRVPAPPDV

[11] = biological target: T4, Inhibitor of nuclear factor kappa-B kinase subunit epsilon (Homo sapiens); conditions: at 1 µM
[12] = biological target: T5, Serine/threonine-protein kinase Nek1 (Homo sapiens) (UniProt Q96PY6); conditions: at 0.1 µM
T5 sequence (whole entry): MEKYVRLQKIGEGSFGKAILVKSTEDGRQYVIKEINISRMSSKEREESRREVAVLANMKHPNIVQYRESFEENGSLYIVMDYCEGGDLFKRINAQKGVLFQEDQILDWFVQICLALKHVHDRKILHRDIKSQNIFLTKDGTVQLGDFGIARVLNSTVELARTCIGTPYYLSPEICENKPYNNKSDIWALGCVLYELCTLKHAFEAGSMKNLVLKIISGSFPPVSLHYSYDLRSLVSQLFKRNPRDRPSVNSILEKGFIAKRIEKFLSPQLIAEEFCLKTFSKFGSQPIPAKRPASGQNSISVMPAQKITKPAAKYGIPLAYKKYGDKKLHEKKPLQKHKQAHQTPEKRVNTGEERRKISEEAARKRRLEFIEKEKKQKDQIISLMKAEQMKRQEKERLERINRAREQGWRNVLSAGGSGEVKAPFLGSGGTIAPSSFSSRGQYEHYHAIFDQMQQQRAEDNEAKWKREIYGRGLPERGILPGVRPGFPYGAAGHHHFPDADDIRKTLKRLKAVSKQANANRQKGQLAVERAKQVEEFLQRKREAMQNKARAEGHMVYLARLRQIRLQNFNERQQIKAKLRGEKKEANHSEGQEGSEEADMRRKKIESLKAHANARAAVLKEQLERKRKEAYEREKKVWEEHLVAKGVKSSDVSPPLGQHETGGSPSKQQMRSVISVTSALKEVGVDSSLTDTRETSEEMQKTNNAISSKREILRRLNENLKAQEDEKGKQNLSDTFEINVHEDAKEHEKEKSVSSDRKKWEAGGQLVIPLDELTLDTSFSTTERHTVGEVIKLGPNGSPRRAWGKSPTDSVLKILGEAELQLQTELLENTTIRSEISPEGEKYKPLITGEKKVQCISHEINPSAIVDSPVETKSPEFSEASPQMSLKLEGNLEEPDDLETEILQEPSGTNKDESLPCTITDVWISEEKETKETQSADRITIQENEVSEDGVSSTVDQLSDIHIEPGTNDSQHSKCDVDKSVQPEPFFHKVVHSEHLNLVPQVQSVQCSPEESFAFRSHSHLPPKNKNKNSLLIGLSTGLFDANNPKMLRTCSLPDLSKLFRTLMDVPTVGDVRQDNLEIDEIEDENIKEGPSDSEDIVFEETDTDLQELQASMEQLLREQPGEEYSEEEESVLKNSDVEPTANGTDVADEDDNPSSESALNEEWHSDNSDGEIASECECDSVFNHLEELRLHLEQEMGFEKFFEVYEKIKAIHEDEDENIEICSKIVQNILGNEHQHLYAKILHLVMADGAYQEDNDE

[13] = biological target: T5, Serine/threonine-protein kinase Nek1 (Homo sapiens); conditions: at 1 µM
[14] = biological target: T6, Serine/threonine-protein kinase Nek2 (Homo sapiens) (UniProt P51955); conditions: at 0.1 µM
T6 sequence (whole entry): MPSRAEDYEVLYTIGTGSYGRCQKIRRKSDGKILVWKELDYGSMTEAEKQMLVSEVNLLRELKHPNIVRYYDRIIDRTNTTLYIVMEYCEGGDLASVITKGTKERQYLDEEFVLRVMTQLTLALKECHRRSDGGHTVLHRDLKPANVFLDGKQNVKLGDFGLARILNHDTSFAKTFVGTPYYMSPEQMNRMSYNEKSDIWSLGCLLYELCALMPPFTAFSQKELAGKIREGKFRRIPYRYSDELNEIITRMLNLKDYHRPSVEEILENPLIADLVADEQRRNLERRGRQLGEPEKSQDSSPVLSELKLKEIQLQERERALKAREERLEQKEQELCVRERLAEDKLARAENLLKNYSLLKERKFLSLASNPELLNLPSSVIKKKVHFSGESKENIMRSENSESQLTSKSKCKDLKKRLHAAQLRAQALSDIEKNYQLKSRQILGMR

[15] = biological target: T6, Serine/threonine-protein kinase Nek2 (Homo sapiens); conditions: at 1 µM
[16] = biological target: Serine/threonine-protein kinase Nek6 (Homo sapiens) (UniProt Q9HC98); conditions: at 0.1 µM
Serine/threonine-protein kinase Nek6 (Homo sapiens), sequence (Q9HC98 whole entry): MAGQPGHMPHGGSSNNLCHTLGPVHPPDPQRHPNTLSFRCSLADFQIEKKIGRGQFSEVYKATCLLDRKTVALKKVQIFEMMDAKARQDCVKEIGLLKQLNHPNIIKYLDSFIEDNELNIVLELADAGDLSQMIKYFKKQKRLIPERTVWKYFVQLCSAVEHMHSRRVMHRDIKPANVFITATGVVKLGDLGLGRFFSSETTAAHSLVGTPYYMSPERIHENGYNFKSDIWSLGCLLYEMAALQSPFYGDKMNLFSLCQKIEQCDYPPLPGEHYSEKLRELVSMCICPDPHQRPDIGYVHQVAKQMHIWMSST

[17] = biological target: Serine/threonine-protein kinase Nek6 (Homo sapiens) (UniProt Q9HC98); conditions: at 1 µM
[18] = biological target: Serine/threonine-protein kinase Nek7 (Homo sapiens) (UniProt Q8TDX7); conditions: at 0.1 µM
Serine/threonine-protein kinase Nek7 (Homo sapiens), sequence (Q8TDX7 whole entry, looked up): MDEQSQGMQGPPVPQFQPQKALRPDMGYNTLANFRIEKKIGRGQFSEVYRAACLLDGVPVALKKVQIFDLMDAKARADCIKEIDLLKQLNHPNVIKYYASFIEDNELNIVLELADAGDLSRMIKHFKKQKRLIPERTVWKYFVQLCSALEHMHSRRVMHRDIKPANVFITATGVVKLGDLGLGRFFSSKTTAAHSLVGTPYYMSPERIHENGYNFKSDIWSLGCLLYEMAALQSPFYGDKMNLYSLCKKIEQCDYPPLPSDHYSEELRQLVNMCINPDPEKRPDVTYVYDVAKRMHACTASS

[19] = biological target: Serine/threonine-protein kinase Nek7 (Homo sapiens) (UniProt Q8TDX7); conditions: at 1 µM
[20] = biological target: T7, Serine/threonine-protein kinase Nek9 (Homo sapiens) (UniProt Q8TD19); conditions: at 0.1 µM;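 note: reported value is the mean percent inhibition of NEK9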
T7 sequence (whole entry): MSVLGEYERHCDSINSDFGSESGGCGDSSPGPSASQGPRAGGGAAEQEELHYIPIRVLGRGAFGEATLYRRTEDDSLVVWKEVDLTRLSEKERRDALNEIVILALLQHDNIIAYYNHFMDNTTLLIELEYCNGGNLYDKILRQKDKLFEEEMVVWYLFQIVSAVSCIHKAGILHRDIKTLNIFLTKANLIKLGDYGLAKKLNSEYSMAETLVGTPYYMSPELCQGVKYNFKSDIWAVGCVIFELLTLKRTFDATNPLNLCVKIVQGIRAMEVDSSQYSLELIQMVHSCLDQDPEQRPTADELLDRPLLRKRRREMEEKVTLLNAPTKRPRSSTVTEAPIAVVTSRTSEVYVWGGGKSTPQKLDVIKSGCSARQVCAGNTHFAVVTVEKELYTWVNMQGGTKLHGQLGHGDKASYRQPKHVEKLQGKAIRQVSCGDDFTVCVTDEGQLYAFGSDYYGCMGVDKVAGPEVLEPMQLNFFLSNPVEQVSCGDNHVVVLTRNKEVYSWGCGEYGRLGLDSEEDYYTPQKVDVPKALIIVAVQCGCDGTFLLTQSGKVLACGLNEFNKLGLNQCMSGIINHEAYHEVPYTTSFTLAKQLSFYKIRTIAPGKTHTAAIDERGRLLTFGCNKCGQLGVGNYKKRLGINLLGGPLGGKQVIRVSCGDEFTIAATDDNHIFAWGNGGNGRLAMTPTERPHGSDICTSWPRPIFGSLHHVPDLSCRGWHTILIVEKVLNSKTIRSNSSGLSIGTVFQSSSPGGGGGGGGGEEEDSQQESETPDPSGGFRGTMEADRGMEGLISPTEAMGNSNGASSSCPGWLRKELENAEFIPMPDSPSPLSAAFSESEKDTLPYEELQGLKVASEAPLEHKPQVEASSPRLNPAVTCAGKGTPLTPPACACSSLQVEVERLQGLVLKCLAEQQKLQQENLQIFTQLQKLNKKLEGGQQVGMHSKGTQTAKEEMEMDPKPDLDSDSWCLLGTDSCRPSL

Sphingosine kinase 1 (Homo sapiens), sequence (Q9NYA1 whole entry): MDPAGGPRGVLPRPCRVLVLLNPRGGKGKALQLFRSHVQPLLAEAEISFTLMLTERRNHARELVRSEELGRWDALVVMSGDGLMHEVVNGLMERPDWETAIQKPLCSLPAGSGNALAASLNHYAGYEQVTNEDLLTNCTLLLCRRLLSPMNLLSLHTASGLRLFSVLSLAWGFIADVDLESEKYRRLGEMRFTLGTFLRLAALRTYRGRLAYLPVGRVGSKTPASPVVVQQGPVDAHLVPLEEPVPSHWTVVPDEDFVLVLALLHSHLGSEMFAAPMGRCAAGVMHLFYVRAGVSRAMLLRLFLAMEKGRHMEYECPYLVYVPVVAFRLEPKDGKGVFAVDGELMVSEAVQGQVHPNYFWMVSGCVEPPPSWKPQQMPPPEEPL

Row | Compound | inhibition [1] [%] | inhibition [2] [%] | inhibition [3] [%] | inhibition [4] [%] | inhibition [5] [%] | inhibition [6] [%] | inhibition [7] [%] | inhibition [8] [%] | inhibition [9] [%] | inhibition [10] [%] | inhibition [11] [%] | inhibition [12] [%] | inhibition [13] [%] | inhibition [14] [%] | inhibition [15] [%] | inhibition [16] [%] | inhibition [17] [%] | inhibition [18] [%] | inhibition [19] [%] | inhibition [20] [%]
1 | O=C(Nc1n[nH]c2cc(-c3ccccc3)ccc12)C1CC1 | 0.1 | -1.1 | -0.92 | 1.99 | 6.38 | 2.61 | 7.25 | 5.63 | 3.54 | 4.3 | 4.27 | 1.53 | 3.2 | 5.82 | 6.37 | 0.8 | -0.52 | 5.67 | 3.1 | 4.27
2 | O=C(NCC1CC1)c1ccc(-c2cccc(C(=O)NC3CC3)c2)cc1 | -3.07 | 0.02 | 1.28 | 0.31 | -2.23 | 4.96 | 0.42 | 1.17 | 0.13 | 3.8 | – | 1.66 | 2.92 | 1.96 | 1.96 | 1.75 | 1.92 | 3.35 | 3.21 | 9.43
